Active and inactive are the calls of the source.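 The calls were made as follows, unless noted: active = thallium flux through the channel raised or lowered by more than 3 SD from vehicle-only wells, actives on both sides; inactive = the rest.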

Assay [1] is described as follows: P. berghei load reduction in hepatocytes – cell-based, HepG2, luciferase luminescence, HepG2 viability, primary screen (AID 624349; in the data active = parasite load remaining mostly below about 12%, no sharp cut-off; inactive = mostly above about 10%;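 also: 100% = mean of DMSO negative control wells on the same plate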). As to conditions: P. berghei liver stage in HepG2, luciferase luminescence, concentration not given here; parasite load remaining: stronger effect = lower value; viability: measured here: HepG2 viability without parasites.
Assay [2] is described as follows: signal quenchers or enhancers, Cy5 substrate/SSB – biochemical, NIH Clinical Collection, E. coli SSB, artefact control for HCV NS3 helicase inhibitor project (AID 743268; call rule not given here). Particulars: Cy5-oligo bound E. coli SSB, fluorescence interference.
Assay [3] has as its system Hepatitis C virus NS3 helicase. As to the kind of experiment: blockers of NS3h binding to DNA – biochemical, fluorescence polarization, NIH Clinical Collection, primary screen (AID 743270; call rule not given here). Particulars: NS3 helicase binding to Cy5-dT15 DNA, stronger effect = higher value, concentration not given here. (In general: In fluorescence polarisation assays a small probe gives low polarisation when free and higher when bound to something large.)

For assay [4], the target named is Single-stranded DNA-binding protein (Escherichia coli (strain K12)) (UniProt P0AGE0). In words: SSB-ssDNA binding inhibitors – biochemical, fluorescence polarization, NIH Clinical Collection, counter-screen for HCV NS3 helicase inhibitor project (AID 743271; in the data active = inhibition above about 28%). Particulars: E. coli SSB-DNA binding, stronger effect = higher value, concentration not given here.
Assay [5] is described as follows: compounds distorting NS3 helicase fluorescence signal – biochemical, NIH Clinical Collection, artefact control for HCV NS3 helicase inhibitor project (AID 743272; call rule not given here;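 also: HCV NS3 helicase with a Cy5 labelled single stranded DNA probe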). Particulars: fluorescence interference counterscreen, HCV NS3 helicase assay; stronger effect = lower value. In general terms: A counterscreen serves to expose hits that act by an unwanted route or on another target.

Assay [6] is described as follows: viability loss with induced miR-34 in A549 – imaging, A549 dox-inducible miR-34, nuclei and caspase counts, primary screen (AID 1347080;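 active = compounds whose cell count with miR-34 switched on is under 0.7 times the count with it off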). Particulars: A549 miR-34 inducible, Hoechst nuclei count, 48 h.
Assay [7] can be described thus: galactose survival enhancers in mitochondrial complex I cybrids – cell-based, galactose medium, ATP luminescence, primary screen (AID 1645843;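 active = z-score of at least 1.8 in each of two replicates, scored against plate mean and spread of sample wells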;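 also: positive z means more ATP and so rescue of galactose-driven cybrid death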). Particulars: complex I mutant cybrid cells, 72 h, stronger effect = higher value.
The subject of a further assay is F380Y. As to the kind of experiment: BK channel mutant inhibitors and activators – cell-based, U2OS BacMam, thallium flux, beta subunits, selectivity assay, profiling panel (AID 1259406).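 Also: initial slope of Thallos dye fluorescence rise after thallium is added; log ratio against the mean of 0.3% DMSO vehicle wells on the same plate.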 As to conditions: U2OS BacMam BK variants, at 30 µM.
Another assay relates to F380Y/beta1. The description is as above. As to conditions: U2OS BacMam BK variants, at 30 µM.
The test system of another assay is F380Y/beta2Delta. The description is as above. Particulars: U2OS BacMam BK variants, at 30 µM.
In the next assay the test system is F380Y/beta4. The assay is described as above. As to conditions: U2OS BacMam BK variants, at 30 µM.
For assay [8], the target named is Calcium-activated potassium channel subunit alpha-1 (Homo sapiens) + Leucine-rich repeat-containing protein 26 (Homo sapiens) (UniProt Q12791+Q2I0M4). The assay is described as above. As to conditions: U2OS BacMam BK variants, F380Y/Slo1WT/gamma1, at 30 µM.
In another assay the test system is R275C. The assay is described as above. Particulars: U2OS BacMam BK variants, at 30 µM.
A further assay relates to R275C/beta1. Described as above. As to conditions: U2OS BacMam BK variants, at 30 µM.
Another assay concerns R275C/beta2Delta. Described as above. Particulars: U2OS BacMam BK variants, at 30 µM.
The next assay relates to R275C/beta4. The description is as above. As to conditions: U2OS BacMam BK variants, at 30 µM.
The subject of another assay is R275C/Slo1WT/beta2. Described as above. As to conditions: U2OS BacMam BK variants, at 30 µM.
For assay [9], the system named is Neuropilin-2 / VEGF-C interaction (human). In words: small molecules blocking Neuropilin-2/VEGF-C interaction – biochemical, microplate binding format, z-score (AID 743281; call rule not given here). Particulars: microplate NRP2/VEGF-C binding assay; stronger effect = lower value.
The nature of assay [10]: modulation of C. elegans fzo-1 (AID 1259413; call rule not given here;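 also: fzo-1 mutant C. elegans worms in liquid wells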). As to conditions: C. elegans fzo-1 modulator screen, mean read-out; stronger effect = higher value.
Setting [11] is: stronger effect = lower value, cell number ratio, induced over uninduced.
[12] abbreviates: measured here: relative caspase fold change +Dox/-Dox.
[13] abbreviates: measured here: total cells with miR-34 induction, stronger effect = lower value.
The mark [14] stands for this setting: measured here: total cells without miR-34 induction.

Chain of Calcium-activated potassium channel subunit alpha-1 (Homo sapiens) + Leucine-rich repeat-containing protein 26 (Homo sapiens) (Q2I0M4 whole entry, looked up, one chain of several): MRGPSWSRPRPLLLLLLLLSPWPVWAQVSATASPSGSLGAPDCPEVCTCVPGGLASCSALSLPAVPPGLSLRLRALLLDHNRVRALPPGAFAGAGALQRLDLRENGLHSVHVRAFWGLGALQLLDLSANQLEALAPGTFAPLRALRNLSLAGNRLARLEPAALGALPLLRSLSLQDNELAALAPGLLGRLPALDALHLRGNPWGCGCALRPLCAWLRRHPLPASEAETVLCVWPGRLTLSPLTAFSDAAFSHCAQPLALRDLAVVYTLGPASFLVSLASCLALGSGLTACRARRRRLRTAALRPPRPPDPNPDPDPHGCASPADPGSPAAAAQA

A word on the viability: it is the share of living cells, or the viability signal relative to a control. In general, inhibition refers to the relative decrease from the control value, in per cent. For the compound `O=C1N=C(O)CN1N=Cc1ccc(-c2ccc([N+](=O)[O-])cc2)o1`, in [1], the parasite load remaining is 10.7% (inactive). Also, the viability in [1] worked out at 83.3%. Moreover, the fluorescence ratio was 1.04 (inactive) in assay [2] and 0.97 (inactive) in assay [5]. Further, the results for the inhibition in [3] and in assay [4] were 0.45% (inactive) and 7.91% (inactive), respectively. In addition, the fold change was 0.951 (inactive) in [6] (setting [11]) and 1.68 in assay [6] (setting [12]). In addition, the cell count in assay [6] (setting [13]) is 7170; in assay [6] (setting [14]), 7540. Moreover, the z-score in [7] is -0.1 (inactive). Besides, the log fold change Tl+ flux in the assay on F380Y is 0.0284 (inactive); with F380Y/beta1, 0.16 (active); in the assay on F380Y/beta2Delta, 0.0246 (inactive); with F380Y/beta4, -0.0396 (inactive); in [8], 0.0789 (inactive); with R275C, 0.0615 (inactive). Also, the log fold change Tl+ flux was 0.0553 (inactive) with R275C/beta1, 0.0141 (inactive) in the assay on R275C/beta2Delta, 0.0532 (inactive) in the assay with R275C/beta4 and 0.0367 (inactive) in the assay on R275C/Slo1WT/beta2.

Turning to `CC(C)CC(NC(=O)C(COC(C)(C)C)NC(=O)C(Cc1ccc(O)cc1)NC(=O)C(CO)NC(=O)C(Cc1c[nH]c2ccccc12)NC(=O)C(Cc1cnc[nH]1)NC(=O)C1CCC(=O)N1)C(=O)N[C@@H](CCCN=C(N)N)C(=O)N1CCCC1C(=O)NNC(N)=O` (some centres undefined), the parasite load remaining in [1] was 82.9% (inactive). Also, the viability in assay [1] came to 90.6%. For the same compound, the fluorescence ratio is 0.89 (inactive) in [2] and 0.87 (inactive) in assay [5]. For the same compound, the values for the inhibition in assay [3] and in assay [4] were -0.22% (inactive) and 7.48% (inactive), respectively. In addition, in [9], the z-score is -0.441 (inactive). In addition, the log fold change Tl+ flux with F380Y was -0.0277 (inactive); in the assay with F380Y/beta1 it was 0.02 (inactive); in the assay on F380Y/beta2Delta it was -0.0184 (inactive); with F380Y/beta4, 0.00509 (inactive); in assay [8] it was -0.0112 (inactive); in the assay with R275C, -0.0448 (inactive). For the same compound, the log fold change Tl+ flux is 0.00576 (inactive) with R275C/beta1, -0.00625 (inactive) in the assay with R275C/beta2Delta, -0.0787 (inactive) with R275C/beta4 and 0.0919 (active) with R275C/Slo1WT/beta2.

Regarding `C=CC[C@@H]1C=C(C)C[C@H](C)C[C@H](OC)[C@H]2O[C@@](O)(C(=O)C(=O)N3CCCC[C@H]3C(=O)O[C@H](/C(C)=C/[C@@H]3CC[C@@H](O)[C@H](OC)C3)[C@H](C)[C@@H](O)CC1=O)[C@H](C)C[C@@H]2OC`, the parasite load remaining in assay [1] was 77.5% (inactive). The same compound yielded a viability in assay [1] of 72.5%. The results for the fluorescence ratio in [2] and in [5] were 0.94 (inactive) and 0.92 (inactive), respectively. Moreover, the inhibition is -1.19% (inactive) in assay [3] and 2.21% (inactive) in assay [4]. Also, the log fold change Tl+ flux was -0.344 (active) with F380Y; -0.0137 (inactive) in the assay on F380Y/beta1; -0.629 (active) in the assay with F380Y/beta2Delta; 0.109 (active) in the assay on F380Y/beta4; 0.0458 (inactive) in assay [8]; -0.067 (inactive) in the assay with R275C. Further, the log fold change Tl+ flux in the assay on R275C/beta1 was 0.274 (active); in the assay on R275C/beta2Delta it was 0.123 (active); in the assay on R275C/beta4, 0.467 (active); with R275C/Slo1WT/beta2 it was 0.00553 (inactive).

On to `CCC(=O)NS(=O)(=O)c1ccc(-c2c(-c3ccccc3)noc2C)cc1`, for which the parasite load remaining in assay [1] was 75.3% (inactive). Further, in assay [1], the viability was 68.9%. Besides, the results for the z-score in [9] and in [7] were 1.11 (inactive) and 0.78 (inactive), respectively. Also, in assay [10], the mean signal is 273 (inactive). Also, the fold change was 0.873 (inactive) in assay [6] (setting [11]) and 1.74 in assay [6] (setting [12]). For the same compound, the cell count is 9000 in assay [6] (setting [13]) and 10300 in assay [6] (setting [14]). Besides, the log fold change Tl+ flux was 0.0552 (inactive) in the assay on F380Y; 0.000846 (inactive) with F380Y/beta2Delta; 0.0287 (inactive) in assay [8]; 0.0383 (inactive) with R275C; -0.00911 (inactive) with R275C/beta1; -0.00297 (inactive) with R275C/beta2Delta.

The record behind these values is PubChem BioAssay.
